Screens deposited in PubChem BioAssay by several laboratories.
Shown are actives, neighbours in structure and some others; about 4.9% of the full set was active somewhere.
PP1 inh – PP1-alpha phosphatase inhibitors, primary screen, counter-screen for PP5 inhibitor project, biochemical, fluorescence, OMFP substrate, single point | purified PP1alpha | AID 2235, 2010 | inhibition, % at 6.7 µM | 0.9% of 320,000 active | Serine/threonine-protein phosphatase PP1-alpha catalytic subunit (Homo sapiens), P62136;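 active = inhibition above the mean inhibition of all tested compounds plus 3 SD, computed separately for each screening campaign, cut at about 15% in these data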
Mdm2 MdmX PPI – inhibitors of human Mdm2-MdmX association, primary screen, cell-based, luminescence, split luciferase, SaOS-2, uHTS | Protein Mdm4 (Homo sapiens) + E3 ubiquitin-protein ligase Mdm2 (Homo sapiens), … | SaOS-2 split-luciferase Mdm2/MdmX complementation | inhibition, % at 8 µM | 3% of 330,000 active;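 active = inhibition of at least 50% at 8 µM in the primary screen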
Target sequence (O15151 whole entry, looked up): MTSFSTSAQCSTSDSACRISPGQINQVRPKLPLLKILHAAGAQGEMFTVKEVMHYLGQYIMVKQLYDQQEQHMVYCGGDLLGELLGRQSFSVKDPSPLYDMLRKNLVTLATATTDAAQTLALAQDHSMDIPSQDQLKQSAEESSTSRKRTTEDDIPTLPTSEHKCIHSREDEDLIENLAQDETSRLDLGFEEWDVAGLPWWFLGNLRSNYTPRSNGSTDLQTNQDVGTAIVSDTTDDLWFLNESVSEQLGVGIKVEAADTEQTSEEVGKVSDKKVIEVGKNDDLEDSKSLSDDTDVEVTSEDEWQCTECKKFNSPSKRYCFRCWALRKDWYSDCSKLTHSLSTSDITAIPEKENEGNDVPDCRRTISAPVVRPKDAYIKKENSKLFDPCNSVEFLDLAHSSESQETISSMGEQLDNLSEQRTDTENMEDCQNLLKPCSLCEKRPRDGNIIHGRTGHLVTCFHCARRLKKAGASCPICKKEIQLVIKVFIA
Target sequence (Q00987 whole entry, looked up): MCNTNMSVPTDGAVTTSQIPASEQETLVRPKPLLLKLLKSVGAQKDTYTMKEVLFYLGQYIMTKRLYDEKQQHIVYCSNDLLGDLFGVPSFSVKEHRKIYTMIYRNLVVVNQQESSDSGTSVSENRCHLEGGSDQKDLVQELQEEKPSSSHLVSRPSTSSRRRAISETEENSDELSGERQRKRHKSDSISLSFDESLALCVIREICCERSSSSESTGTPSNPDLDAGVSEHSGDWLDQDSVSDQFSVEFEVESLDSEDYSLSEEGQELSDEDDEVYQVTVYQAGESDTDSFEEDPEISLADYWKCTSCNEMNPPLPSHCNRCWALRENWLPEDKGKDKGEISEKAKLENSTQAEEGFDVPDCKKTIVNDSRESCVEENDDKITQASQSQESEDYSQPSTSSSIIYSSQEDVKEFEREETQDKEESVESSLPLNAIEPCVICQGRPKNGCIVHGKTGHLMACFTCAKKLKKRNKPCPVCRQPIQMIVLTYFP
PP5 inh – PP5 phosphatase inhibitors, primary screen, biochemical, fluorescence | Serine/threonine-protein phosphatase 5 (Homo sapiens), P53041 | purified PP5c, OMFP substrate fluorescence | inhibition, % at 6.7 µM | 0.18% of 320,000 active | AID 1987, 2009;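 active = inhibition above the campaign's mean inhibition across all tested compounds plus 3 SD, cut at about 9.5% in these data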
Calb FLC – C. albicans growth inhibition with fluconazole, primary screen, CaCi-2 strain, Alamar Blue fluorescence; C. albicans CaCi-2 (fluconazole-resistant clinical isolate) + fluconazole, 48 h; growth inhibition, % (concentration not given with the values); 0.57% of 300,000 active;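 active = growth inhibition above about 58% in most replicates, limit read from the data, passing the limit was not always enough; inconclusive = exactly half the replicates above a set limit; inactive = most replicates below a set limit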;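 also: all wells also contain fluconazole at 8 µg/ml as a sub-toxic cotreatment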
Beta apoptosis – inhibitors of cytokine-induced beta cell apoptosis, primary screen, luminescence; INS-1E cytokine-induced death, ATP luminescence, 48 h; percent of positive-control rescue, neutral wells zero; protection from apoptosis, % (concentration not given with the values); 0.8% of 300,000 active;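 active = Every replicate reaches about 75%, or at least half do and their mean reaches it too, limit read from the data; inconclusive = At least half of replicates reach the limit but their mean does not; inactive = Under half of replicates reach the limit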;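 also: higher means more ATP so stronger rescue from cytokine killing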
CSC inhib – cancer stem cell viability inhibitors, primary screen, luminescence; cancer stem cell-like cells viability; inhibition, % at 7.5 µM; 1.1% of 300,000 active; AID 2717, 2010; in the data active = inhibition above about 75%; inconclusive = no clear call, values can overlap the other calls; tested in HMLE shEcad cells
Mdm2 MdmX conf – Mdm2-MdmX complex disruptors, retested hits, confirmation, luminescence, single concentration | shares compounds with Mdm2 MdmX PPI | Mdm2-MdmX binding, luminescent assay | inhibition, % at 8 µM | 55% of 10,000 active | AID 489028, 2010; in the data active = inhibition above about 40%
Full FLuc ctr – full-length luciferase signal inhibition, confirmation, counter-screen for Mdm2/MdmX interaction inhibitor project, cell-based, single concentration, SaOS-2; AID 504607, 2011; shares compounds with Mdm2 MdmX PPI; inhibition, % at 8 µM; 77% of 6,200 active; SaOS-2 full-length luciferase counterscreen, luminescence;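 active = mean inhibition at 8 µM reaching about 37%, which flags the compound as non-specific, limit read from the data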;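 also: p53-null SaOS-2 cells with luciferase driven by a doxycycline-inducible promoter; compound on cells about two nights before reading with doxycycline added after day one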
Hits are given with their value.

For CCOc1ccc(NC(=NCc2ccc3c(c2)OCO3)SC2CC(=O)N(c3ccc(OCC)cc3)C2=O)cc1 (stereo not drawn) the results were PP1 inh inactive, Mdm2 MdmX PPI 66, PP5 inh inactive, Calb FLC inactive, Beta apoptosis inactive, CSC inhib inactive, Mdm2 MdmX conf 63 and Full FLuc ctr 65.
`Cc1cc(C)cc(C(=O)NCCC(=O)N2CCC3(CC2)NCCc2[nH]cnc23)c1` gave PP1 inh inactive, Mdm2 MdmX PPI inactive, PP5 inh inactive, Calb FLC inactive, Beta apoptosis inactive and CSC inhib inactive.
`COc1cccc(C2CC(=O)Nc3cc4c(cc32)CCC4)c1` (stereo not drawn) gave PP1 inh inactive, Mdm2 MdmX PPI inactive, PP5 inh inactive, Calb FLC inactive, Beta apoptosis inactive and CSC inhib inactive.
COC(=O)[C@]1(C)N[C@H](CN(C)C(=O)C2CCCCC2)[C@@H]2C(=O)N(Cc3ccccc3)C(=O)[C@@H]21 was read as Mdm2 MdmX PPI inactive.
`COc1ccc(-c2cc3c(=O)n(CC(=O)NC4CCN(Cc5ccccc5)CC4)ncn3n2)cc1` gave PP1 inh inactive, Mdm2 MdmX PPI 69, PP5 inh inactive, Calb FLC inactive, Beta apoptosis inactive, CSC inhib inactive and Mdm2 MdmX conf inactive.
For CCOC(=O)C(CC)/C(C)=N\NC(=O)c1ccccc1O (stereo not drawn) the results were PP1 inh inactive, Mdm2 MdmX PPI 68, PP5 inh inactive, Calb FLC inconclusive, Beta apoptosis inactive, CSC inhib inactive, Mdm2 MdmX conf 50 and Full FLuc ctr 77.
COc1ccccc1OCCN1CSC(=S)N(C)C1 was read as PP1 inh inactive, Mdm2 MdmX PPI 52, PP5 inh inactive, Calb FLC inactive, Beta apoptosis inactive, CSC inhib inconclusive, Mdm2 MdmX conf inactive and Full FLuc ctr 82.
For C[C@H](CO)N1C[C@H](C)[C@@H](CN(C)Cc2ccc(Cl)c(Cl)c2)Oc2c(NC(=O)Cc3ccccc3)cccc2C1=O the results were Mdm2 MdmX PPI inactive, Beta apoptosis inactive and CSC inhib inactive.
Screening CCN1C(=O)C2(Nc3ccccc3-c3nc4ccccc4n32)c2cc(OC)ccc21 (stereo not drawn) returned PP1 inh inactive, Mdm2 MdmX PPI 66, PP5 inh inactive, Calb FLC inactive, Beta apoptosis inactive, CSC inhib inactive, Mdm2 MdmX conf 96 and Full FLuc ctr inactive.
`O=C(NCCO)c1cc2c([nH]c3ccccc32)c(-c2ccccc2)n1` gave PP1 inh inactive, Mdm2 MdmX PPI inactive, PP5 inh inactive, Calb FLC inactive, Beta apoptosis inactive and CSC inhib inactive.
For C=CCn1c(-c2ccc([N+](=O)[O-])cc2)n[nH]c1=S the results were PP1 inh inactive, Mdm2 MdmX PPI inactive, PP5 inh inactive, Calb FLC inactive and CSC inhib inactive.
COC(=O)Nc1nnc(CC(=O)Nc2ccccc2C)s1 was read as PP1 inh inactive, Mdm2 MdmX PPI inactive, PP5 inh inactive, Calb FLC inactive, Beta apoptosis inactive and CSC inhib inactive.
COc1ccc(-c2ccc3c(c2)S(=O)(=O)c2cccc(C(=O)NC4CC4)c2C3=O)cc1OC was read as PP1 inh inactive, Mdm2 MdmX PPI 72, PP5 inh inactive, Beta apoptosis inactive, CSC inhib inactive, Mdm2 MdmX conf 52 and Full FLuc ctr 46.
Screening N#CCCN(C(=O)COC(=O)C1=NNC(=O)CC1)c1ccccc1 returned PP1 inh inactive, Mdm2 MdmX PPI inactive, PP5 inh inactive, Calb FLC inactive, Beta apoptosis inactive and CSC inhib inactive.
For N#CCC(=O)Nc1ccc(C(=O)OC(C(=O)Nc2cc(C(F)(F)F)ccc2Cl)c2ccccc2)cc1 (stereo not drawn) the results were PP1 inh inactive, Mdm2 MdmX PPI 52, PP5 inh inactive, Beta apoptosis inactive, CSC inhib inactive, Mdm2 MdmX conf inactive and Full FLuc ctr 71.
For Cc1cc(NC(=O)c2c(F)cccc2F)n(-c2nc3ccccc3[nH]2)n1 the results were PP1 inh inactive, Mdm2 MdmX PPI 53, PP5 inh inactive, Calb FLC inactive, Beta apoptosis inactive, CSC inhib inactive and Mdm2 MdmX conf inactive.
Screening CCOC(=O)N1CCC(c2cc(=O)n3[nH]cc(C(=O)OC)c3n2)CC1 returned PP1 inh inactive, Mdm2 MdmX PPI inactive, PP5 inh inactive, Calb FLC inactive, Beta apoptosis inactive and CSC inhib inactive.
Screening CC(/C=C1\SC(=S)N(CCC(=O)Nc2ccccc2O)C1=O)=C\c1ccccc1 returned PP1 inh inactive, Mdm2 MdmX PPI inactive, PP5 inh inactive, Calb FLC inactive, Beta apoptosis inactive and CSC inhib inactive.
For O=C(CCl)N(C/C=C/c1ccccc1)c1ccc2c(c1)OCCO2 the results were PP1 inh inactive, Mdm2 MdmX PPI 79, PP5 inh inactive, Calb FLC inactive, Beta apoptosis inactive, CSC inhib inactive, Mdm2 MdmX conf 67 and Full FLuc ctr inactive.
`CCCCn1c(N)c(NCC)c(=O)[nH]c1=O` gave Mdm2 MdmX PPI inactive.
For NC(=S)Cc1ccc(Cl)cc1Cl the results were PP1 inh inactive, Mdm2 MdmX PPI inactive, PP5 inh inactive, Calb FLC inactive, Beta apoptosis inactive and CSC inhib inactive.
For COc1ccc(C(=O)NC2CCN(C(=O)NCc3ccccc3)CC2)cc1 the results were PP1 inh inactive, Mdm2 MdmX PPI inactive, PP5 inh inactive, Calb FLC inactive, Beta apoptosis inactive and CSC inhib inactive.
Cc1cccc(OCCNc2cc(N3CCOCC3)ccc2[N+](=O)[O-])c1 was read as PP1 inh inactive, Mdm2 MdmX PPI inactive, PP5 inh inactive, Calb FLC inactive, Beta apoptosis inactive and CSC inhib inactive.
Screening COc1cc(C(=O)OCc2cc(=O)oc3c(C)c(C)ccc23)ccc1OC(F)F returned PP1 inh inactive, Mdm2 MdmX PPI 60, PP5 inh inactive, Calb FLC inactive, Beta apoptosis inactive and Mdm2 MdmX conf inactive.
`Cc1ccccc1NC(=O)Cc1nnc(NC(=O)Nc2ccccc2F)s1` gave PP1 inh inactive, Mdm2 MdmX PPI 77, PP5 inh inactive, Calb FLC inactive, Beta apoptosis inactive, CSC inhib inactive and Mdm2 MdmX conf inactive.
